NCOA2 inhibitor – inhibits human steroid receptor coactivator 2. HEK293 GAL4-SRC2 luciferase reporter, luminescence. actives 0.17% (n = 370,000). AID 651957. Q15596. inhibition, % at 9 µM;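 active = inhibition above the mean inhibition of all tested compounds plus 3 SD, set per campaign, cut at about 52% in these data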;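 note: 0% = DMSO treated cells and 100% = cells given Gossypol at 36 µM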
NCOA3 inh – inhibits human SRC3 coactivator. inhibition, % at 3.6 µM. actives 0.17% (n = 360,000). HEK293 GAL4-SRC3 luciferase reporter, luminescence. Q9Y6Q9. AID 588352;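 active = inhibition above a per-campaign cutoff, the mean of all compounds plus 3 SD, cut at about 60% in these data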;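 note: 0% = DMSO-treated cells and 100% = gossypol-treated cells at 36 µM; higher means less SRC3-driven luciferase light from the GAL4 reporter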
NCOA1 inh – inhibits human SRC1 coactivator | actives 0.12% (n = 360,000) | inhibition, % at 3.6 µM | AID 588354 | Q15788 | HEK293 GAL4-SRC1 luciferase reporter, luminescence;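 active = inhibition above the campaign mean plus 3 SD, with each screening campaign given its own cutoff, cut at about 60% in these data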;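 note: 0% = DMSO treated cells and 100% = gossypol at 36 µM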
LRH-1 inv ag – NR5A2 inverse agonism in reporter assay. O00482. HEK293T StAR-luciferase reporter, LRH-1 transfected, 24 h. inhibition, % at 3.6 µM. actives 0.13% (n = 360,000). AID 602396;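 active = inhibition above the mean inhibition of all tested compounds plus 3 SD, cut at about 73% in these data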;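 note: 0% = DMSO wells and 100% = reporter-only cells lacking LRH-1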
COUP-TFII inh – blocks human COUP-TFII nuclear receptor | actives 0.7% (n = 370,000) | HEK293T NGFI-A luciferase reporter, luminescence | P24468 | inhibition, % at 8.6 µM;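 active = inhibition above a per-plate cutoff, mean inhibition of test wells between control levels plus 3 SD, cut at about 38% in these data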;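 note: cells cotransfected with COUP-TFII expression vector driving the NGFI-A reporter; 0% = median of COUP-TF2 test wells and 100% = reporter-only cells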
VP16 Luc counter – VP16 inhibition counter-screen for COUP-TFII; shares compounds with COUP-TFII inh; HEK293 Gal4-VP16 luciferase reporter, luminescence; inhibition, % at 8.5 µM; actives 25% (n = 2,500); AID 687007; in the data active = inhibition above about 13%
NR2F2 inh conf – confirmation of human COUP-TFII (NR2F2) inhibitors. shares compounds with COUP-TFII inh. actives 45% (n = 2,500). HEK293 NGFI-A luciferase reporter, luminescence. inhibition, % at 8.5 µM;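 active = mean inhibition over three repeats above a set limit taken from the earlier primary screen, cut at about 38% in these data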;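 note: 100% = cells given the luciferase reporter alone without the COUP-TF2 vector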
Starred values were filed as active, the others as inactive; x = not tested or not shown. Shown are actives, neighbours in structure and some others; about 0.81% of the full set was active somewhere.

SMILES | NCOA2 inhibitor | NCOA3 inh | NCOA1 inh | LRH-1 inv ag | COUP-TFII inh | VP16 Luc counter | NR2F2 inh conf
O=[N+]([O-])c1ccc2nc(CNc3nc(N4CCOCC4)nc4c3ncn4-c3ccsc3)[nH]c2c1 | x | x | x | x | 58* | 28* | 48*
O=C(C1CCCN(S(=O)(=O)c2ccccc2)C1)N1CCCc2ccccc21 (stereo not drawn) | 13 | -12 | 5 | 17 | 37* | -10 | 8
c1ccc2c(c1)OCC(CNCC1COc3ccccc3O1)O2 (stereo not drawn) | -36 | -4 | -4 | -4 | -13 | x | x
Cc1c(C(C)C)c(=O)n(-c2ccc(S(=O)(=O)NCc3ccccc3)cc2)n1C | 14 | -5 | 25 | 43 | 63* | 8 | 53*
Fc1ccccc1CNc1ncnc2sccc12 | 27 | 27 | 22 | 33 | 48* | 10 | 41*
CSc1ccc(S(=O)(=O)NCC(=O)OCC(=O)N2CCCC2=O)cc1[N+](=O)[O-] | -11 | -1 | 21 | 14 | -1 | x | x
CCN(C1CCCCC1)S(=O)(=O)c1ccc(S(=O)(=O)NCc2ccncc2)cc1 | 2 | 7 | 10 | 22 | 55* | 1 | 32
Cc1nn(-c2nc3ccccc3[nH]2)c(=O)c2ccccc12 | 85* | 80* | 74* | 73* | 97* | 68* | 90*
COc1cccc(C(=O)NCC2(c3ccccc3)CCCC2)c1OC | -1 | 14 | 17 | 5 | 45* | -8 | 17
CCC(CC)C(=O)N(C)c1c(C)nc2c(OCc3ccc(OC(F)F)cc3)cccn12 | -10 | 20 | 28 | 12 | 24 | x | x
COc1ccc(NC(=O)c2cc(C3CCCCN3C(=O)Cc3ccc(N(C)C)cc3)on2)c(C)c1 (stereo not drawn) | 26 | 1 | -2 | -5 | 14 | x | x
C=C1C(=O)[C@@]23[C@H](O)C[C@@H]4C(C)(C)CC[C@H](O)[C@]4(C)[C@@H]2C[C@H](O)[C@@H]1[C@H]3O | 50 | -4 | 12 | 27 | -17 | x | x
CNC(=O)C(=O)NCC1OCCN1S(=O)(=O)c1ccc(OC)c(OC)c1 (stereo not drawn) | -18 | -8 | -42 | 3 | 7 | x | x
Clc1ccc(-c2csc3ncnc(NCCN4CCOCC4)c23)cc1 | 33 | 35 | 30 | -12 | 31 | x | x
S=C(NCC1CCCCC1)OC1CCC12CCC(c1ccccc1)CC2 (stereo not drawn) | 8 | x | x | x | -10 | x | x
COC1C=CC=C(C)C(=O)NC2=CC(=O)C(N)=C(CC(C)CC(OC)C(O)C(C)C=C(C)C1OC(N)=O)C2=O (stereo not drawn) | 19 | 75* | 72* | 86* | 55* | 61* | 75*
CN(C)c1ccc(CC(=O)N2CCCCC2c2cc(C(=O)Nc3ccccc3Cl)no2)cc1 (stereo not drawn) | 22 | 5 | 7 | 17 | 48* | 2 | 26
CN1/C(=C\C=C2/SC(=S)NC2=O)C(C)(C)c2ccccc21 | 34 | 20 | 23 | 27 | 42* | 14* | 24
Cc1ccc(-n2ncc3c(N4CCCC4)ncnc32)c(C)c1 | -95 | -41 | -51 | -84 | -39 | x | x
COC(=O)CCC(=O)N1CCCC(N2CCN(c3cccc(C(F)(F)F)c3)CC2)C1 (stereo not drawn) | 9 | 2 | -2 | -4 | 0 | x | x
O=[N+]([O-])c1cccc2[nH]c(CNc3nc(N4CCOCC4)nc4c3ncn4-c3ccsc3)nc12 | x | x | x | x | 67* | 25* | 41*
Cc1ccc(S(=O)(=O)N2CCCCC2)cc1NC(=O)c1ccccn1 | 23 | 9 | -2 | -3 | -12 | x | x
O=C(COC(=O)Cc1ccc(Cl)cc1)NC1CCCC1 | -12 | 15 | -5 | -4 | 3 | x | x
Cc1nn(Cc2ccc(Cl)cc2)c(C)c1NC(=O)c1cc(C(C)C)on1 | -9 | 16 | 16 | 42 | 44* | 4 | 22
O=C(Nc1ccc(N2CCN(C(=O)c3ccco3)CC2)c(Cl)c1)c1cc2ccccc2o1 | 45 | 32 | 36 | 14 | 63* | 5 | 51*
SMILES | NCOA2 inhibitor | NCOA3 inh | NCOA1 inh | LRH-1 inv ag | COUP-TFII inh | VP16 Luc counter | NR2F2 inh conf
CN(Cc1ccccc1F)C(=O)Cn1c(-c2cncs2)nc2ccccc21 | -1 | x | x | x | 14 | x | x
OC[C@@H]1CN(Cc2ccncc2)C[C@H](n2cnc3c(NCc4ccncc4)ncnc32)O1 | 8 | 14 | -11 | -5 | -16 | x | x
O=C(OC12CCCN(C1)/C(=C/c1ccc(Cl)cc1)C2)c1ccccc1 (stereo not drawn) | -3 | x | x | x | 26 | x | x
COc1cc(CCC(=O)Nc2ccc(S(=O)(=O)N3CCCC3)cc2)cc(OC)c1OC | 20 | 8 | 6 | 30 | -10 | x | x
COc1ccc(C(C(=O)NC2CCCC2)n2c(CSCCOc3ccccc3)nc3ccccc32)cc1 (stereo not drawn) | 79* | x | x | 21 | 70* | 28* | 46*
O=C(c1cc2nc(-c3ccc(F)cc3)cc(C(F)(F)F)n2n1)N1CCCCC1c1cccnc1 (stereo not drawn) | 10 | 27 | 13 | 10 | 41* | 9 | 57*
COc1ccc(C(=O)Nc2nc3ccccc3[nH]2)cc1OC | -53 | -64 | -78 | -91 | -40 | x | x
Cc1ccc(NC(=O)c2cc(C)n(-c3cccc(C)c3)c2C)cc1 | 13 | 14 | 22 | 30 | 38* | -98 | 38*
O=C(OC12CCCN(C1)/C(=C/c1ccncc1)C2)C1CCCCC1 (stereo not drawn) | 19 | x | x | x | 67* | 8 | 33
COC(=O)c1cc2c(c3c4ccccc4n(S(=O)(=O)c4ccccc4)c13)C(=O)N(Cc1ccc(C(F)(F)F)cc1)C2 | -20 | x | x | x | 24 | x | x
COc1ccc(-n2sc3c(c2=S)-c2cc(OC)ccc2NC3(C)C)cc1 | 1 | 3 | 6 | -24 | 8 | x | x
CCOC(=O)C1(Cc2ccc(Cl)cc2)CCN(C(C)Cc2ccc(O)c(OC)c2)CC1 (stereo not drawn) | 34 | 11 | -11 | 17 | 53* | 2 | 16
COc1cccc2c1C(=O)c1c(O)c3c(c(O)c1C2=O)CC(O)(C(C)=O)CC3OC1CC(N(C)C)C(O)C(C)O1 (stereo not drawn) | 55* | 85* | 75* | 97* | 53* | 15* | 20
COc1ccc(CNC(=O)c2cc(S(=O)(=O)N3CCCCC3)ccc2Cl)cc1OC | 1 | 6 | 12 | 37 | 51* | 2 | 33
CNc1nc(-c2ccccn2)nnc1-c1ccccc1 | -22 | 4 | -12 | -10 | 4 | x | x
O=C(Nc1cccc(S(=O)(=O)N2CCOCC2)c1)c1cccc(S(=O)(=O)N2CCCC2)c1 | -8 | 2 | -9 | 3 | 21 | x | x
COc1ccc(NC(=O)C2Cc3c(-c4cccc(F)c4)ccnc3O2)cc1OC (stereo not drawn) | 30 | 16 | 9 | -3 | 52* | 1 | 34
COC1=CC(=O)c2nc(Cl)ccc2C1=O | 49 | 59 | 64* | 76* | 38* | 35* | 26
Cc1cc(C)nc(SSc2nc(C)cc(C)n2)n1 | 3 | -16 | 6 | -1 | 0 | x | x
CCC(CO)[n+]1c(C)cc(/C=C2\Sc3ccccc3N2Cc2ccccc2)cc1C (stereo not drawn) | -22 | 3 | 8 | 12 | 85* | 22* | 87*
Cc1ccc(S(=O)(=O)N2CCN(c3ncnc4sccc34)CC2)cc1C | 21 | 0 | 33 | 27 | 43* | -3 | 24
COc1cccc(/C=C2\SC(=S)N(CCCC(=O)N3CCCCC3CCO)C2=O)c1 (stereo not drawn) | 52 | 18 | 18 | 10 | 39* | 31* | 20

High-throughput results deposited in PubChem BioAssay by The Scripps Research Institute Molecular Screening Center.
